This is an account of results in PubChem BioAssay (EPA / NIEHS).

Read-out in assay [1]: UDP glucuronosyltransferase (UGT1A1), UGT1A1 (gene 54658)
As to the kind of experiment: LTEA_HepaRG_UGT1A1: Life Technologies and Expression Analysis (LTEA) Assay for UDP glucuronosyltransferase (UGT1A1) using HepaRG (AID 2283538; active means hit-call score of the fitted dose curve at least 0.9, where 1 is the maximum; inactive means score below 0.9). Particulars: mRNA level, 48 h; actives raise or lower the signal. The procedure, abridged:
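Readout is UGT1A1 transcript level by qRT-PCR, normalized to three housekeeping genes, after 48 h chemical treatment of HepaRG cells. Concentrations ran from 100 uM down in half-log steps with 0.5% DMSO, and gain or loss relative to DMSO was fitted.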

Read-out in assay [2]: UDP glucuronosyltransferase (UGT1A6), UGT1A6 (gene 54578)
Briefly: LTEA_HepaRG_UGT1A6: Life Technologies and Expression Analysis (LTEA) Assay for UDP glucuronosyltransferase (UGT1A6) using HepaRG (AID 2283539; active means hit-call score of the fitted dose curve at least 0.9, where 1 is the maximum; inactive means score below 0.9). Particulars: mRNA level, 48 h; actives raise or lower the signal. The procedure, abridged: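 Endpoint is UGT1A6 transcript induction or loss in a human liver cell line, quantified by TaqMan qRT-PCR 48 h after dosing. Concentrations ran from 100 uM downward in half-log steps in 0.5% DMSO; activity was fitted in both directions versus vehicle.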

Read-out in assay [3]: X-box binding protein 1 (XBP1), XBP1 (gene 7494)
As to the kind of experiment: LTEA_HepaRG_XBP1: Life Technologies and Expression Analysis (LTEA) Assay for X-box binding protein 1 (XBP1) using HepaRG (AID 2283540; active means hit-call score of the fitted dose curve at least 0.9, where 1 is the maximum; inactive means score below 0.9). Particulars: mRNA level, 48 h; actives raise or lower the signal. Put shortly: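 Human HepaRG monolayers receive test chemical for 48 h across an eight-point half-log series starting at 100 uM. XBP1 mRNA gain or loss is scored against DMSO by qRT-PCR.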

Assay [4] in a line: LTEA_HepaRG_LDH_cytotoxicity: Cytotoxicity Assessment in the Life Technologies and Expression Analysis (LTEA) Assay (AID 2283563).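 On AC50: LDH activity released into spent culture medium as a marker of cell death.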 The procedure, abridged:
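Human HepaRG hepatic cells are treated with test chemicals for 48 h at up to 100 uM in 0.5% DMSO. Cytotoxicity is scored from medium LDH against the vehicle control.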

The nature of assay [5]: ATG_XTT_Cytotoxicity: Cytotoxicity Assessment in the Attagene TRANS-FACTORIAL HepG2 Assay (AID 2283584).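 On AC50: XTT signal for cell number as viability in transfected HepG2 cells; cells exposed to compound for 24 h before reading; active means loss of viability signal versus DMSO baseline.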 Put shortly: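 Transfect HepG2 with GAL4-UAS reporter units, dose compound, incubate 24 h, then measure viable cell number by XTT. Fit concentration response against DMSO baseline.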
The nature of assay [6]: Tanguay_ZF_120hpf_MORT_legacy: (Legacy) Oregon State University Tanguay Lab 120 Hour Post-fertilization zebrafish Assay for Mortality (AID 2283633).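 On AC50: fitted as increase in binary mortality versus DMSO negative control.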 Put shortly:
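Mortality endpoint from a multiplexed whole-embryo zebrafish screen. Dechorionated wild-type embryos received compound at 6 hpf and remained under static exposure at 28C until 120 hpf, with death noted as a present/absent call.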

Assay [7] is described as follows: Tanguay_ZF_120hpf_EYE_legacy: (Legacy) Oregon State University Tanguay Lab 120 Hour Post-fertilization zebrafish Assay for Eye Malformation (AID 2283636). The procedure, abridged: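 Read-out is binary presence or absence of eye malformation, scored by brightfield microscopy at 120 hpf. Single larvae were exposed from 6 hpf in embryo medium containing 0.64% DMSO, with DMSO as baseline.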

Assay [8] can be described thus: Tanguay_ZF_120hpf_SNOU_legacy: (Legacy) Oregon State University Tanguay Lab 120 Hour Post-fertilization zebrafish Assay for Snout Malformation (AID 2283637). The procedure, abridged:
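Snout malformation read as a yes/no call on brightfield images of 120 hpf larvae (Tropical 5D strain). Static exposure began at 6 hpf on dechorionated embryos in 0.64% DMSO, with gain of signal analysed versus DMSO controls.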

The nature of assay [9]: Tanguay_ZF_120hpf_JAW_legacy: (Legacy) Oregon State University Tanguay Lab 120 Hour Post-fertilization zebrafish Assay for Jaw Malformation (AID 2283638). The procedure, abridged:
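Static waterborne exposure of dechorionated wild-type (Tropical 5D) zebrafish from 6 to 120 hpf at 28C, 0.64% DMSO vehicle; 5uM trimethyltin chloride served as positive control. Jaw morphology recorded as binary at 120 hpf.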

Assay [10] can be described thus: Tanguay_ZF_120hpf_OTIC_legacy: (Legacy) Oregon State University Tanguay Lab 120 Hour Post-fertilization zebrafish Assay for Otic Vesicle Malformation (AID 2283639). The procedure, abridged:
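Embryos from 5D wild-type adults exposed in plates; DMSO 0.64% v/v final. Sealed, light-protected, 28C, static to 120 hpf. Otic vesicle malformation recorded as binary endpoint; gain-of-signal fitted vs DMSO.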

Assay [11] concerns the target Cellular tumor antigen p53 (Homo sapiens) (UniProt P04637). As to the kind of experiment: TOX21_p53_BLA_p2_ratio: Tox21 HCT-116 p53 Agonism Beta-lactamase Assay, Ratio, Phase 2 (AID 2283592). Put shortly:
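An inducible beta-lactamase reporter in HCT116 cells signals p53 pathway activation. After 16 h chemical exposure at 37C, cells load CCF4-AM substrate for 2 h at room temperature; activity is the cleaved/uncleaved emission ratio relative to DMSO.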

The target is the same in assay [12]. Briefly: TOX21_p53_BLA_p5_ratio: Tox21 HCT-116 p53 Agonism Beta-lactamase Assay, Ratio, Phase 5 (AID 2283599). Put shortly:
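Beta-lactamase reporter ratio (blue 460 nm over green 530 nm, 405 nm excitation) after 2 h CCF4-AM loading, in HCT-116 cells exposed 16 h at 37 C to compounds pinned at 217-fold dilution. Increases relative to DMSO baseline scored.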

Assay [13] can be described thus: TOX21_p53_BLA_p5_viability: Viability Assessment in the Tox21 HCT-116 p53 Agonism Beta-lactamase Assay, Phase 5 (AID 2283600). The procedure, abridged: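 Counter-readout for cytotoxicity: ATP-dependent luminescence from CellTiter-Glo, read in the beta-lactamase wells after 30 min at RT, following a 16 h compound exposure at 37C.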
Assay [14] can be described thus: Tanguay_ZF_120hpf_AXIS_legacy: (Legacy) Oregon State University Tanguay Lab 120 Hour Post-fertilization zebrafish Assay for Body Axis Malformation (AID 2283635). Put shortly: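 Static 6–120 hpf chemical exposure of dechorionated wild-type 5D zebrafish, one per well at 28C; morphology endpoint scored binary at 120 hpf relative to DMSO control.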
Assay [15] in a line: Tanguay_ZF_120hpf_YSE_legacy: (Legacy) Oregon State University Tanguay Lab 120 Hour Post-fertilization zebrafish Assay for Yolk Sac Edema (AID 2283634). The procedure, abridged:
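Readout: presence or absence of yolk sac edema at 120 hpf, fitted upward against DMSO controls. Exposure ran statically from 6 hpf in dechorionated embryos kept at 28C.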

Assay [16] can be described thus: TOX21_p53_BLA_p3_viability: Viability Assessment in the Tox21 HCT-116 p53 Agonism Beta-lactamase Assay, Phase 3 (AID 2283593).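 Further: cells exposed to compound for 16 h before reading.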 Put shortly:
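Cellular ATP was quantified by CellTiter-Glo luminescence, read after 30 min at room temperature. Beforehand, HCT116 cells (4000/well) received compound 5 h post-seeding, 217-fold diluted from DMSO, then incubated 16 h at 37C.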

Assay [17] in a line: TOX21_p53_BLA_p4_viability: Viability Assessment in the Tox21 HCT-116 p53 Agonism Beta-lactamase Assay, Phase 4 (AID 2283597).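 Further: hits lower the luminescence signal meaning cytotoxicity.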 The procedure, abridged:
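Compound exposure of HCT116 cells lasts 16 h at 37C, 5% CO2, with DMSO stocks diluted 217-fold. Cellular ATP is then quantified by CellTiter-Glo luminescence after 30 min at room temperature.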

Results filed as inconclusive are left out. Calls of active or inactive are those of the source. How the source made its calls, unless noted: active means hit-call score of the fitted dose curve at least 0.9, where 1 is the maximum; inconclusive means response in the unintended direction; inactive means score below 0.9.

Cellular tumor antigen p53 (Homo sapiens), sequence (P04637 whole entry, looked up): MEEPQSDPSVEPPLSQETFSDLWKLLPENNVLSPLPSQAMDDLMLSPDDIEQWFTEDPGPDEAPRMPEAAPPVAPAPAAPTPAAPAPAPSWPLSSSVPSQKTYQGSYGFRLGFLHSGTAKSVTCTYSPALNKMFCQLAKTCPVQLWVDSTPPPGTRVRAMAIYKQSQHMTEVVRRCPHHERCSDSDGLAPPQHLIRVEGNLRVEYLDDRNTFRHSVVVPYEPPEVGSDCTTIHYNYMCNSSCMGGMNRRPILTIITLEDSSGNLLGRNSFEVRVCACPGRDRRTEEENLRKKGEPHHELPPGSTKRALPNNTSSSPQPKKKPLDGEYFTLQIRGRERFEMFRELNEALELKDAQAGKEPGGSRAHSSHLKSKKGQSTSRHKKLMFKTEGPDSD

Regarding `C/C=C/c1ccc(OC)cc1`, the result in [1], in assay [2], in assay [3], in assay [4], in assay [5] and in [6] was inactive. The call in [7], in [8], in assay [9] and in assay [10] was inactive.
On to `CCCCCCC(CCCCCCCCCCC(=O)OCC(COC(C)=O)OC(C)=O)OC(C)=O` (stereo not drawn), for which the molecule was called inactive in assay [1], in assay [2], in assay [3], in assay [4], in assay [5] and in [11]. Besides, the result in assay [12], in assay [13], in assay [6], in assay [14], in [7] and in assay [8] was inactive. In addition, the outcome in assay [9] and in assay [10] was inactive.
With `O=C1CCCCC1`, the outcome in [1], in [2], in [3], in assay [4], in [5] and in [6] was inactive. In addition, the call in [15], in assay [7], in [8], in [9] and in assay [10] was inactive.
Take `CC(N)=O`: the call in [1], in [2], in [3], in assay [4], in [5] and in assay [6] was inactive. For the same molecule, the call in assay [14], in [7], in assay [8], in [9] and in assay [10] was inactive.
`O=[Si]=O`: the call in [1], in [2], in assay [3], in [4], in [5] and in assay [16] was inactive. The molecule was called inactive in [17], in [6], in assay [7], in [8], in [9] and in assay [10].
For the molecule `CC(=O)[C@@]1(O)CC[C@H]2[C@@H]3CCC4=CC(=O)CC[C@]4(C)[C@H]3CC[C@@]21C`, the call in [1], in assay [2], in [3], in [4], in assay [5] and in [6] was inactive. Also, the molecule was called inactive in assay [15], in [7], in assay [8], in [9] and in [10].
As to `NC=O`, the molecule was classed as inactive in assay [1], in assay [2], in assay [3], in assay [4], in [5] and in [6]. Besides, the outcome in [15], in assay [7], in assay [8], in assay [9] and in [10] was inactive.
`N[C@@H](Cc1c[nH]c2ccccc12)C(=O)O`: the call in [1], in [2], in assay [3], in assay [4], in [5] and in assay [6] was inactive. Besides, the molecule was called inactive in assay [7], in [9] and in [10].
As to `CCN(CC)CCOc1ccc(C(=C(Cl)c2ccccc2)c2ccccc2)cc1`, the AC50 (as a rule, the midpoint of the concentration-response curve, whichever way the signal moves) in assay [1] is 80.1 µM (active); in assay [2], 56.6 µM (active); in assay [4] it was 62.5 µM (active); in assay [5] it was 28 µM (active) [middle of 5 runs]; in assay [6] it was 26.9 µM (active). Also, the call in [3], in assay [7], in assay [9] and in assay [10] was inactive.
